Experiment [1] has as its target Aldehyde dehydrogenase, mitochondrial (Homo sapiens) (UniProt P05091). The experiment can be described thus: qHTS for Inhibitors of the Aldehyde Dehydrogenase Family (ALDH2) Primary screen (AID 2061308). Further: nearly all actives have a fitted effect of over 55% in size. As to conditions: ALDH2 enzyme inhibition qHTS, 1536-well; series mostly up to 56 µM. For orientation: In qHTS, concentration-response curves come from the screen itself.

Experiment [2] deals with Retinaldehyde dehydrogenase 3 (Homo sapiens) (UniProt P47895). The experiment can be described thus: qHTS for Inhibitors of the Aldehyde Dehydrogenase Family (ALDH1A3) Primary screen (AID 2061315). As to conditions: ALDH inhibition qHTS; series mostly up to 56 µM.

Each structure is given as a SMILES string. Results filed as inconclusive are left out. Entries that show only a call come without a potency. Calls of active or inactive are those of the source. The call rests on the fitted dose curve; in most records, active means well fitted curve in the direction sought with a large enough effect; inconclusive means small, poorly fitted or top-dose-only effect, or another doubt; inactive means no such curve, though single readings can be large; an effect the other way counts as inactive or inconclusive.

On to `O=C(Nc1cccc(C(=O)O)c1)Nc1nnc(-c2ccncc2)s1`, for which the Potency result in experiment [1] and in experiment [2] was “inactive” throughout.
Turning to `COc1cccc(-c2ccc3ncnc(NCc4cccc(F)c4)c3c2)c1`, the Potency entry in experiment [1] and in experiment [2] was “inactive” each time.
For the compound `C=C1C(=O)OC2/C=C(\C)CC/C=C(\C(=O)O)CC/C=C(\C)CCC12` (centres undefined), the Potency result in experiment [1] and in experiment [2] was “inactive” throughout.
On to `COc1cc(O)c(C(CC(=O)N2CCCC(C)(C)C2)c2ccc3c(c2)OCO3)c(OC)c1` (centres undefined), for which the Potency result in experiment [1] and in experiment [2] was “inactive” in each case.
Take `COc1ccc(-c2nnc3n2N=C(c2cc(OC)ccc2OC)CS3)cc1`: the Potency result in experiment [1] and in experiment [2] was “inactive” each time.
Turning to `O=C1CCCC2=C1C(c1ccncc1Cl)N=C(Nc1nc3ccccc3o1)N2` (centres undefined), the Potency result in experiment [1] and in experiment [2] was “inactive” throughout.
Take `O=C(NCCc1nc2ccccc2n1CCOc1ccc(F)cc1)C1CCCCC1`: the Potency entry in experiment [1] and in experiment [2] was “inactive” throughout.
Turning to `N#CN1CCC(NC(=O)c2ccc(F)cc2)CC1`, the Potency entry in experiment [1] and in experiment [2] was “inactive” throughout.
`Cc1ccc(OCCn2c(CCNC(=O)c3c(F)cccc3F)nc3ccccc32)cc1`: the Potency entry in experiment [1] and in experiment [2] was “inactive” throughout.
Consider `Cc1nc2ccc(Nc3nc(-c4ccncc4)nc4ccccc34)cc2s1`, for which the Potency entry in experiment [1] and in experiment [2] was “inactive” each time.
For `Cc1cn2c(n1)Cc1ccc(Cl)cc1C(c1ccc(N)cc1)=N2`, the Potency entry in experiment [1] and in experiment [2] was “inactive” in each case.
Consider `Oc1cccc(C2NC(=S)Nc3cccc(F)c32)c1` (centres undefined), for which the Potency result in experiment [1] and in experiment [2] was “inactive” in each case.
With `Cc1ccc(OCCn2c(CCNC(=O)c3ccc4cc[nH]c4c3)nc3ccccc32)cc1`, the Potency result in experiment [1] and in experiment [2] was “inactive” throughout.
For the compound `Cc1cc(-c2nnc3n2CCCCCC3)c(C)n1-c1ccccc1`, the Potency entry in experiment [1] and in experiment [2] was “inactive” throughout.
Consider `N#CC1=C(Nc2nc3ccccc3o2)OC2=C(C(=O)CCC2)C1c1[nH]ncc1Cl` (centres undefined), for which the Potency entry in experiment [1] and in experiment [2] was “inactive” throughout.
For `Cc1nc(NCc2ccccc2)c2nc(-c3ccccc3)n(CCN3CCCC3)c2n1`, the Potency entry in experiment [1] and in experiment [2] was “inactive” throughout.
On to `Cc1ccc(NS(=O)(=O)c2cc3c(cc2Cl)NC(=O)C3)cc1C`, for which the Potency entry in experiment [1] and in experiment [2] was “inactive” throughout.
Turning to `Cc1cc2c(s1)c1cnn(Cc3ccc(F)c(F)c3F)c(=O)c1n2C`, the Potency result in experiment [1] and in experiment [2] was “inactive” each time.
For `COc1ccc(OC)c(Nc2nn3c(=O)c4ccccc4nc3s2)c1`, the Potency entry in experiment [1] and in experiment [2] was “inactive” each time.
Consider `Oc1cccc2cc(-c3ccccc3)cnc12`, for which the Potency entry in experiment [1] and in experiment [2] was “inactive” each time.
Consider `FC(F)(F)c1ccccc1-c1nccc(NCc2ccc(-c3cccnc3)cc2)n1`, for which the Potency result in experiment [1] and in experiment [2] was “inactive” each time.
For `Cc1ccc(-c2nccc(=O)n2C(C)C(=O)NCCc2ccccc2)cc1` (centres undefined), the Potency entry in experiment [1] and in experiment [2] was “inactive” each time.

For the origin of these results see PubChem BioAssay (NCATS).
